Each structure is given as a SMILES string. The campaign covered roughly 310,000 compounds. About 14,000 (4.5%) showed an effect of 50% or more. The effect is printed as a negative number. What follows is part of a selection rich in strong results, with near analogues and random picks from the rest.
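Further: peak tail current of the secondary pulse compared with the same well before compound.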

For the test, the target named is human ether-à-go-go-related gene (hERG) potassium channel (human, UniProt Q12809). The test can be described thus: primary screen, population patch clamp on CHO cells stably expressing hERG; higher = less effect of the substance.
Sequence of human ether-à-go-go-related gene (hERG) potassium channel (Q12809 whole entry, looked up): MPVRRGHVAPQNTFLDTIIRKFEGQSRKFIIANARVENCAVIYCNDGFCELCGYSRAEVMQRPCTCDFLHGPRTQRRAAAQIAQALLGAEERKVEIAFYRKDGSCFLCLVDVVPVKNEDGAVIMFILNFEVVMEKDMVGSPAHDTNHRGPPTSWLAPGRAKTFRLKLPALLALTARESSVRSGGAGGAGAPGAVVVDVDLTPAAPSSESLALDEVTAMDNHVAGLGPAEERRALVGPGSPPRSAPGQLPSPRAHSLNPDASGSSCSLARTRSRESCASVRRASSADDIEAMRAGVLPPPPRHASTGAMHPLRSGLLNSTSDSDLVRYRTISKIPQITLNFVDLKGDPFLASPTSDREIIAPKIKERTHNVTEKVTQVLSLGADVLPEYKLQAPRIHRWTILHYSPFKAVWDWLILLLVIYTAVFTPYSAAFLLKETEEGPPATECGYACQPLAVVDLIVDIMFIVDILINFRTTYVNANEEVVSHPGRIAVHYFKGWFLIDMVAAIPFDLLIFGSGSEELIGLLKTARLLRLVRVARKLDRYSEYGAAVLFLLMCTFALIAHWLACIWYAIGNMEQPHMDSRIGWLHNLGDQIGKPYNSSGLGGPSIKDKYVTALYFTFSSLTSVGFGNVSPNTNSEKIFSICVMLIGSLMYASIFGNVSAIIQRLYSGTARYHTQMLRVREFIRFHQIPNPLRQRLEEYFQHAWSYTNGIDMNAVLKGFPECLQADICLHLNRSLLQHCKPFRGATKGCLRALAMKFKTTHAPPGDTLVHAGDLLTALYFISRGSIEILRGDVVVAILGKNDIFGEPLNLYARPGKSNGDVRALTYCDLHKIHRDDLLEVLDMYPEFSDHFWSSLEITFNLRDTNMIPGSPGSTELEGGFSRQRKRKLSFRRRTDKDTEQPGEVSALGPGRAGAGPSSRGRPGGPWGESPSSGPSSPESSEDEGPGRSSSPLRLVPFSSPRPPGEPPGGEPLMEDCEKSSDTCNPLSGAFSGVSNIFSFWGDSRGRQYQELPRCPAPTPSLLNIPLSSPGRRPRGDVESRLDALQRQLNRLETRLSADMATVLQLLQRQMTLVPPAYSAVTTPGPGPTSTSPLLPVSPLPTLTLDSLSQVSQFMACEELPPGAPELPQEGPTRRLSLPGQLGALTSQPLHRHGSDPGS
With `CCOc1ccc(C(C(=O)NC2CCCC2)N(CCCO)C(=O)c2ccc(-c3ccccc3)[nH]2)cc1` (stereo not drawn), the “hERG current change (%, negative = inhibition) at 10uM” value is listed as -61.6%.

On to `O=C(CCCNC(=O)/C(=C/c1ccccc1F)NC(=O)c1ccccc1)OCc1ccccc1`, for which the “hERG current change (%, negative = inhibition) at 10uM” value is on record as -5.02%.

Consider `CC(=O)N1CCc2c(sc(NC(=O)CCS(=O)(=O)c3ccc(C)cc3)c2C(N)=O)C1`, for which the “hERG current change (%, negative = inhibition) at 10uM” value is 2.54%.

As to `COC(=O)[C@H](CCSC)NC(=O)Nc1ccc(OC)c(Cl)c1`, the “hERG current change (%, negative = inhibition) at 10uM” value is recorded as -6.64%.

`c1cncc(-c2nc(NCCCn3ccnc3)c3ccccc3n2)c1`: the “hERG current change (%, negative = inhibition) at 10uM” value was -53.5%.

On to `Cc1ccc(/C=C2\SC(=S)N(CCCC(=O)Nc3nccs3)C2=O)cc1`, for which the “hERG current change (%, negative = inhibition) at 10uM” value is reported as 15.7%.

In the case of `COc1ccc(CN(C)C(=O)COC(=O)c2c(C)nn(-c3ccc(F)cc3)c2Cl)cc1`, the “hERG current change (%, negative = inhibition) at 10uM” value is -71.1%.

As to `O=S(=O)(c1ccccc1)N1CCN(Cc2cccc(Cl)c2)CC1`, the “hERG current change (%, negative = inhibition) at 10uM” value is listed as -18.1%.

As to `COc1ccc(N2C(=O)CC(NC3CCCCNC3=O)C2=O)cc1` (stereo not drawn), the “hERG current change (%, negative = inhibition) at 10uM” value was 8.59%.

Take `Cc1cc(C(=O)NCCCN2CCOCC2)n(-c2ccccc2)n1`: the “hERG current change (%, negative = inhibition) at 10uM” value is recorded as 19.3%.

For the compound `Cn1c(=O)[nH]c(=O)c2c1nc(N1CCCCCC1)n2CCCSc1nc2ccccc2o1`, the “hERG current change (%, negative = inhibition) at 10uM” value is -38.3%.

Turning to `COc1ccc2c(C)c(CCC(=O)NC3CC3)c(=O)oc2c1C`, the “hERG current change (%, negative = inhibition) at 10uM” value was 14.4%.

For `CCOC(=O)c1cccc(NC(=O)c2c(O)[nH]c(=O)[nH]c2=O)c1`, the “hERG current change (%, negative = inhibition) at 10uM” value is -2.88%.

On to `O=C(Nc1ccc(-c2csc(-c3ccccc3)n2)cc1)c1ccccc1`, for which the “hERG current change (%, negative = inhibition) at 10uM” value is recorded as 16.9%.

Turning to `COc1ccc(/C=N\NC(=O)c2ccc(-c3ccccc3)cc2)cc1COC(C)=O`, the “hERG current change (%, negative = inhibition) at 10uM” value was -0.748%.

Consider `CC1CCCN(CCOCCSc2ccccc2)C1.O=C(O)C(=O)O` (stereo not drawn), for which the “hERG current change (%, negative = inhibition) at 10uM” value is given as -34.5%.

As to `COCCNS(=O)(=O)c1ccc(Cl)c(C(=O)NC2CCN(Cc3ccccc3)CC2)c1`, the “hERG current change (%, negative = inhibition) at 10uM” value is reported as -1.21%.

For the compound `COc1ccc(C2c3ccc4ccccc4c3Oc3ncn(CCN4CCOCC4)c(=N)c32)cc1OC` (stereo not drawn), the “hERG current change (%, negative = inhibition) at 10uM” value is recorded as -53.4%.

In the case of `CC(C)CCN1CCN(C2CCN(c3ccc4c(c3)OCO4)CC2)CC1CCO` (stereo not drawn), the “hERG current change (%, negative = inhibition) at 10uM” value stood at -17.6%.

As for `CC1=C/C(=N\NC(=O)c2ccc(O)cc2)CC1`, the “hERG current change (%, negative = inhibition) at 10uM” value stood at 20.8%.

Consider `c1ccc(Cn2nc(-c3ccccc3)nc2-c2ccccc2)cc1`, for which the “hERG current change (%, negative = inhibition) at 10uM” value was -2.5%.

`O=[N+]([O-])c1cc(S(=O)(=O)C(F)(F)F)ccc1NCC1CCCO1` (stereo not drawn): the “hERG current change (%, negative = inhibition) at 10uM” value is 16.5%.

Take `CCOC(=O)c1cnc(Nc2ccc(OCC)cc2)nc1C`: the “hERG current change (%, negative = inhibition) at 10uM” value came out at 12.6%.

In the case of `O=C(c1ccccc1)N1CCN(C(=O)c2cc3nc(-c4ccccc4)cc(C(F)(F)F)n3n2)CC1`, the “hERG current change (%, negative = inhibition) at 10uM” value is given as -51.1%.

As to `CCc1cc2cc(C(=O)Nc3ccc(F)cc3)sc2s1`, the “hERG current change (%, negative = inhibition) at 10uM” value amounted to 3.32%.

In the case of `CN(C)C(CNc1ncnc2sc3c(c12)CCCCC3)c1ccco1` (stereo not drawn), the “hERG current change (%, negative = inhibition) at 10uM” value is reported as -35.4%.

Consider `CC(=O)c1cccc(Nc2cc(C)nc3c(C)cccc23)c1.Cl`, for which the “hERG current change (%, negative = inhibition) at 10uM” value is given as -72.8%.

Consider `COc1ccc(C(=O)C2CCN(CC(=O)Nc3ccc(C)cc3)CC2)cc1`, for which the “hERG current change (%, negative = inhibition) at 10uM” value is listed as -53.4%.

Regarding `CCN(CC)S(=O)(=O)c1ccc2nc(CSc3nnnn3-c3ccc(O)cc3)[nH]c2c1`, the “hERG current change (%, negative = inhibition) at 10uM” value is -53.9%.

Take `O=C(NCCN1CCOCC1)c1cc(-c2cccs2)nc2ccccc12`: the “hERG current change (%, negative = inhibition) at 10uM” value is recorded as -13.1%.

As to `O=C(CN1CCN(C(=O)c2cccs2)CC1)Nc1ccc(Br)cc1`, the “hERG current change (%, negative = inhibition) at 10uM” value is recorded as -71.8%.

As for `CC1CCN(C(=O)c2[nH]cnc2C(=O)NC2CCN(C(=O)OC(C)(C)C)CC2)CC1`, the “hERG current change (%, negative = inhibition) at 10uM” value is recorded as 9.62%.

Consider `COc1ccc2c(c1)[nH]c1c(=O)n(CCN(C)C)cnc12`, for which the “hERG current change (%, negative = inhibition) at 10uM” value is listed as -34.1%.

With `O=C(COC(=O)CCCN1C(=O)c2cccc3cccc(c23)C1=O)Nc1ccc(Cl)cc1`, the “hERG current change (%, negative = inhibition) at 10uM” value is 3.07%.

As for `CCOc1ccc(C(=O)C[n+]2ccc(C(=O)NCc3ccccc3)cc2)cc1.[Br-]`, the “hERG current change (%, negative = inhibition) at 10uM” value came out at -36%.

For `O=C(NCCN1CCOCC1)c1ccc(Cl)nc1Cl`, the “hERG current change (%, negative = inhibition) at 10uM” value is listed as -2.02%.

In the case of `Fc1ccc(NC(=S)NC2CC3CCC(C2)N3Cc2ccco2)cc1` (stereo not drawn), the “hERG current change (%, negative = inhibition) at 10uM” value was -12.6%.

Consider `O=C(Nc1ccccc1N1CCOCC1)C1CCCCN1S(=O)(=O)c1ccccc1` (stereo not drawn), for which the “hERG current change (%, negative = inhibition) at 10uM” value is -20.8%.

For the compound `COc1ccc(-c2c(C)oc3c(CN4CCOCC4)c(O)ccc3c2=O)cc1`, the “hERG current change (%, negative = inhibition) at 10uM” value is given as 7.31%.

In the case of `Cc1nc(SCC(=O)NC2CCCC2)c2c(C)c(C)sc2n1`, the “hERG current change (%, negative = inhibition) at 10uM” value is -4.48%.

As for `CCOc1ccc(CN2CCCC(CO)(Cc3ccccc3F)C2)cc1` (stereo not drawn), the “hERG current change (%, negative = inhibition) at 10uM” value is reported as -64.8%.

Turning to `Cc1ccc2c(c1)sc(-c1ccc(N(C)C)cc1)[n+]2C.[I-]`, the “hERG current change (%, negative = inhibition) at 10uM” value is on record as -60%.

On to `CN1CCN(/N=C/c2nc(-c3ccccc3Cl)n3ccccc23)CC1`, for which the “hERG current change (%, negative = inhibition) at 10uM” value is -34.1%.

For `C(=N\c1nc2ccccc2n1CCN1CCOCC1)/c1cccs1`, the “hERG current change (%, negative = inhibition) at 10uM” value is -20.7%.

On to `Cn1c(C(=O)NC2CC2)cc(=O)n(C)c1=O`, for which the “hERG current change (%, negative = inhibition) at 10uM” value was -8%.

As to `CSc1nc2ccccc2n1Cc1cccc([N+](=O)[O-])c1`, the “hERG current change (%, negative = inhibition) at 10uM” value is -44.8%.

As for `CC1=C(C(=O)OCC2CCCO2)C(c2ccccc2OC(C)C)C2=C(CC(c3ccco3)CC2=O)N1` (stereo not drawn), the “hERG current change (%, negative = inhibition) at 10uM” value is recorded as -57.8%.

On to `COc1ccc(NC(=O)CCCN(C)S(=O)(=O)c2ccc(C)cc2)cc1`, for which the “hERG current change (%, negative = inhibition) at 10uM” value is listed as -26.8%.

The values above are taken from publication PMC4336329 (PLoS ONE, 2015).
